Of roughly 21,000 targets only a part is listed; those with the largest changes were picked by preference.
Each target was assayed with CC1Cc2ccccc2N1C(=O)C1CCCN(C1)C(=O)CCl (mixture of isomers) [TRIM25 ligand 11 (diastereomer mixture)] (assay: probe-labelled cysteine peptide fold change vs DMSO (competition) (log2 fold change); higher = less target engagement (more negative = stronger competition)). Conditions: 10 µM; THP-1; incubation time: 4 h.
Chain of UniProt Q02880 (Q02880 whole entry, looked up): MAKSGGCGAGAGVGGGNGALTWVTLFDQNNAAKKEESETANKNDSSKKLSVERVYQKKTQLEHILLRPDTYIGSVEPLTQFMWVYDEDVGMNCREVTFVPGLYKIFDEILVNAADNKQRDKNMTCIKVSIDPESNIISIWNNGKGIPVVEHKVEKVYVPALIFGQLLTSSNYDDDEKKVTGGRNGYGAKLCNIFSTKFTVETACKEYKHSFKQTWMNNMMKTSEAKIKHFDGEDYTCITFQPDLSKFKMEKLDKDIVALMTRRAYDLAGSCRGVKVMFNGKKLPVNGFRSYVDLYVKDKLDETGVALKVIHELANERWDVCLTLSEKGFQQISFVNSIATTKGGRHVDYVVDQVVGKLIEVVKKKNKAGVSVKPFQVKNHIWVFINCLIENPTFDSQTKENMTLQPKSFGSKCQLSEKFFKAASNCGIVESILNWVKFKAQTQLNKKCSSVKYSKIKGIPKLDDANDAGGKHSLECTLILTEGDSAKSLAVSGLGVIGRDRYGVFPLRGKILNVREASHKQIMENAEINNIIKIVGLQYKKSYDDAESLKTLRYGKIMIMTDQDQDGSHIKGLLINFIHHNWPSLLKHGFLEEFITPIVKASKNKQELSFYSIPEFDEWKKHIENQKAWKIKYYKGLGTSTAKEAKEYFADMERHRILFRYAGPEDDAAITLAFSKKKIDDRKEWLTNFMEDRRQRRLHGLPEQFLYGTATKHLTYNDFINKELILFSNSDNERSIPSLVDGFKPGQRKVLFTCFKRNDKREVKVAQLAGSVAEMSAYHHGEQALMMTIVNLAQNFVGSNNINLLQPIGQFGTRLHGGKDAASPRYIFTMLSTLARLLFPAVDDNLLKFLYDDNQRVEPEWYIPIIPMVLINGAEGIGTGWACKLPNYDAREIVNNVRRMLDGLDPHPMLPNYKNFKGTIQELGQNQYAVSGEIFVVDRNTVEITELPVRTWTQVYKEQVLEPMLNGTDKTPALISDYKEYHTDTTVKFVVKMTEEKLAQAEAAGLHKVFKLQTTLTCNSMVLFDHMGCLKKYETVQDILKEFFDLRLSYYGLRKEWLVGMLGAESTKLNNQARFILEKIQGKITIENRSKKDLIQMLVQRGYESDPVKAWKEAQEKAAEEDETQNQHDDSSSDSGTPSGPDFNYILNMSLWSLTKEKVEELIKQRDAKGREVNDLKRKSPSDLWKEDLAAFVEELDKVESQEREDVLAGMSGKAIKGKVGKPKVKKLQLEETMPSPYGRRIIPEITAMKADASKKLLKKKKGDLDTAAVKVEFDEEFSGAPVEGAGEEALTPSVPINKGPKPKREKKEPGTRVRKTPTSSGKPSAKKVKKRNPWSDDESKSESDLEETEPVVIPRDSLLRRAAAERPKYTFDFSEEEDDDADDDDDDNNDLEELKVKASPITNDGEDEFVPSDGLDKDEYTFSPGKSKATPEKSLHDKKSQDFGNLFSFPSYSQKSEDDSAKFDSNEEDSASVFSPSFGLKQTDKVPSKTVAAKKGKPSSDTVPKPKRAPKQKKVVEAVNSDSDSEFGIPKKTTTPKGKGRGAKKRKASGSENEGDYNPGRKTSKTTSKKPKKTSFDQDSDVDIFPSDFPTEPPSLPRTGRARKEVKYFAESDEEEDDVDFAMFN
Chain of UniProt Q01085 (Q01085 whole entry, looked up): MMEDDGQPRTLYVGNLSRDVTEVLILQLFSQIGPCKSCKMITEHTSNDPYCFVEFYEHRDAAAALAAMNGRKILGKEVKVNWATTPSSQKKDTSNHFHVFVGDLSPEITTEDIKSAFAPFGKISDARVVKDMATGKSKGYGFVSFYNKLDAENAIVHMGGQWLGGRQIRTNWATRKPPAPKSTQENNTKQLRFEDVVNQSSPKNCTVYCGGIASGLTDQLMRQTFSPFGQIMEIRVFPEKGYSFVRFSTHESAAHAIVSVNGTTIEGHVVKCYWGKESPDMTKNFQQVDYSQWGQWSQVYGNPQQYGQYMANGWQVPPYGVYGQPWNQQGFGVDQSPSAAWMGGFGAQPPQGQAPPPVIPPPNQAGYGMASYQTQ
Chain of UniProt Q6P1X5 (Q6P1X5 whole entry, looked up): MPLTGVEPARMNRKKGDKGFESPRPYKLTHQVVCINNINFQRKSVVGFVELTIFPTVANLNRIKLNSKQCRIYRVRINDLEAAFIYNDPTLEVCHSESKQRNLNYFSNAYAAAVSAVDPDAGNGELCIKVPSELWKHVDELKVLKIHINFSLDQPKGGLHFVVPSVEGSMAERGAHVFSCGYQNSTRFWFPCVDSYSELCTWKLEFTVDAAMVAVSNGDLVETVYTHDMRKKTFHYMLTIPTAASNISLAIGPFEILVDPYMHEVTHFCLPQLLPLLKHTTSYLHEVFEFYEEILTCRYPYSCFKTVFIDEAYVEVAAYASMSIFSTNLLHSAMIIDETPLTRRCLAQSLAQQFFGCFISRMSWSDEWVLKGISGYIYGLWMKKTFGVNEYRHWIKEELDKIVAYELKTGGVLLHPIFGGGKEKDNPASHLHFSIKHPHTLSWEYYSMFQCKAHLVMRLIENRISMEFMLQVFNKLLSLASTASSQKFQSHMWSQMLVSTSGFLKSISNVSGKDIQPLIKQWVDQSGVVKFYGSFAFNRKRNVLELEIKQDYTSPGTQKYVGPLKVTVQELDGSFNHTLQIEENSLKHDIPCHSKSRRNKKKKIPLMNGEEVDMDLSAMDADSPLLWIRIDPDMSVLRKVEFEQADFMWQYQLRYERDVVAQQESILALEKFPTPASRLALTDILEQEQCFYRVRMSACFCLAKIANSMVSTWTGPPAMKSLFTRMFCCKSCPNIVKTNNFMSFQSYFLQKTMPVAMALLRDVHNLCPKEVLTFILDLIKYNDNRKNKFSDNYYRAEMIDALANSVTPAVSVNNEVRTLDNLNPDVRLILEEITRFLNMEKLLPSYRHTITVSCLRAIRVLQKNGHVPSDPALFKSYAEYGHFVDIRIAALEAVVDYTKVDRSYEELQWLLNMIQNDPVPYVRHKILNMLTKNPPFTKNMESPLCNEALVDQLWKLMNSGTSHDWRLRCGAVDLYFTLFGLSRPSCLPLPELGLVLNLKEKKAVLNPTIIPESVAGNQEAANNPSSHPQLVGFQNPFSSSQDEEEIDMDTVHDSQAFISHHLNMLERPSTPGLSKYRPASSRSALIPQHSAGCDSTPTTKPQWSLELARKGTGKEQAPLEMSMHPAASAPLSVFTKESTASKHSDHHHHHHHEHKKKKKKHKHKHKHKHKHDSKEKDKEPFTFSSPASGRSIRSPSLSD
Chain of UniProt Q86TJ2 (Q86TJ2 whole entry, looked up): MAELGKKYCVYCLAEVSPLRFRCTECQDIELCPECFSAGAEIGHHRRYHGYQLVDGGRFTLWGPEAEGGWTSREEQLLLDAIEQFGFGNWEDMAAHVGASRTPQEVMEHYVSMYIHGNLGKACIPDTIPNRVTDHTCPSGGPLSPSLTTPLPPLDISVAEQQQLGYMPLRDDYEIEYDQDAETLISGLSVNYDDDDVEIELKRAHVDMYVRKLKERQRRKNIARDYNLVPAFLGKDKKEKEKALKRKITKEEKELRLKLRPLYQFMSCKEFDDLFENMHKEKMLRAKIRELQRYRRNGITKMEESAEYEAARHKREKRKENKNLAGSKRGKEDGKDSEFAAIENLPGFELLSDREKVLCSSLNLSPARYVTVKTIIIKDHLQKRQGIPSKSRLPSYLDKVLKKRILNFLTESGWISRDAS
Chain of UniProt Q9Y5B9 (Q9Y5B9 whole entry, looked up): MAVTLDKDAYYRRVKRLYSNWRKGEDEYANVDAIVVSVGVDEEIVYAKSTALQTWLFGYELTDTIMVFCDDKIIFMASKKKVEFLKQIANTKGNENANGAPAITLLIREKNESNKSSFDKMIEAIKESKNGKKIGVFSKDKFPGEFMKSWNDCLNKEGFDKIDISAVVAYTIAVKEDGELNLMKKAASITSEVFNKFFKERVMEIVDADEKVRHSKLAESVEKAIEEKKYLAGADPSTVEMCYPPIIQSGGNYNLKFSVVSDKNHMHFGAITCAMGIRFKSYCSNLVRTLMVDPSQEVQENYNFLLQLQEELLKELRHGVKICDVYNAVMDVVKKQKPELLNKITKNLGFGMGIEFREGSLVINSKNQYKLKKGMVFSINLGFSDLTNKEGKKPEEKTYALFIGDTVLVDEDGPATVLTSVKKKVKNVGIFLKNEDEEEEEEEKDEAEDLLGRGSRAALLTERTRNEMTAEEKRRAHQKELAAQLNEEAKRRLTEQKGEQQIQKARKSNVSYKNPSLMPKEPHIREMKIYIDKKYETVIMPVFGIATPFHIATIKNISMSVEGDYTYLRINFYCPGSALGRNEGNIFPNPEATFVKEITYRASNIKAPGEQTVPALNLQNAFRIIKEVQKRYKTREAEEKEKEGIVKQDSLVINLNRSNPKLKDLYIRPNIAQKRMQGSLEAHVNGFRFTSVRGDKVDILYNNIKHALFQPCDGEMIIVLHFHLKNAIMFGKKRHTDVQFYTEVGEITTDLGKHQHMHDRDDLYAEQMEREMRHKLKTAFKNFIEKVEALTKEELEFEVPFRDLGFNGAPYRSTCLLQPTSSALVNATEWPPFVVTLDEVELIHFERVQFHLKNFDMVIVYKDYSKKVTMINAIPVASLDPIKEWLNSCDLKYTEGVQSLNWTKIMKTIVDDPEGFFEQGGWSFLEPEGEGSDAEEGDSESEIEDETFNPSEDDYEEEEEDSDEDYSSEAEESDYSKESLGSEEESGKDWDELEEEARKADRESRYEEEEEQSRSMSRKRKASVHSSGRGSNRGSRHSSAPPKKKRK
Chain of UniProt P53597 (P53597 whole entry, looked up): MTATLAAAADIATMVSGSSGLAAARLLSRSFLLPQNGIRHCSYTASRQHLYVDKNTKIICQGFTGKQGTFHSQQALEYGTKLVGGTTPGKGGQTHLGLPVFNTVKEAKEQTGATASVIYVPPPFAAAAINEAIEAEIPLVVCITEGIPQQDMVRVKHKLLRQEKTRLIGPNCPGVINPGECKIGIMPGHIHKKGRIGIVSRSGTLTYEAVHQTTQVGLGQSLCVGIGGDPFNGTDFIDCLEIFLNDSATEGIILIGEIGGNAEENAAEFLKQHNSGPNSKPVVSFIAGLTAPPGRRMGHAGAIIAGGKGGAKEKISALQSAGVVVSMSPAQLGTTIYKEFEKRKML
In the case of “TDRD7_Q8NHU6_284_EDLNQGILQQFEHWPHICTVEK (UniProt Q8NHU6)”, the “probe-labelled cysteine peptide fold change” value is reported as 0.0148. For “SSH3_Q8TE77_634_TQAFQEQEQGQGQGQGEPCISSTPR (UniProt Q8TE77)”, the “probe-labelled cysteine peptide fold change” value was -0.0571. With “TADA2B_Q86TJ2_32+35_CTECQDIELCPECFSAGAEIGHHR (UniProt Q86TJ2)” the “probe-labelled cysteine peptide fold change” value was 0.502. For “TCEAL3_Q969E4_44_TECEGKREDEGEPGDEGQLEDEGSQEK (UniProt Q969E4)”, the “probe-labelled cysteine peptide fold change” value was -0.32. For “TGFBRAP1_Q8WUH2_32_VNIECVECCGR (UniProt Q8WUH2)”, the “probe-labelled cysteine peptide fold change” value was -0.0319. In the case of “TOP2B_Q02880-2_7_SGGCGAGAGVGGGNGALTWVNNAAK (UniProt Q02880)”, the “probe-labelled cysteine peptide fold change” value is reported as -0.0783. In the case of “SUPT16H_Q9Y5B9_574_INFYCPGSALGR (UniProt Q9Y5B9)”, the “probe-labelled cysteine peptide fold change” value is reported as 0.121. With “TMEM94_Q12767_381_CIWGHFLR (UniProt Q12767)” the “probe-labelled cysteine peptide fold change” value was -0.00858. For “TLE1_Q04724_47_IKEEFQFLQAQYHSLKLECEK<|>TLE2_Q04725_46_IKEEFQFLQAQYHSLKLECEK (UniProt Q04725+Q04724)”, the “probe-labelled cysteine peptide fold change” value was -0.573. For “THBS1_P07996_754_IPDDRDNCPFHYNPAQYDYDRDDVGDR (UniProt P07996)”, the “probe-labelled cysteine peptide fold change” value was 0.813. With “THOC2_Q8NI27_743_DALLDHDLALPLCLLMAQQR (UniProt Q8NI27)” the “probe-labelled cysteine peptide fold change” value was 0.0629. “TBCD_Q9BTW9_457_GACSVGTNVR (UniProt Q9BTW9)” was tested, and the “probe-labelled cysteine peptide fold change” value was 0.145. “TIAL1_Q01085_205+209_NCTVYCGGIASGLTDQLMR (UniProt Q01085)” was tested, and the “probe-labelled cysteine peptide fold change” value was 0.161. In the case of “TET3_O43151_1381_GKPWSPCK (UniProt O43151)”, the “probe-labelled cysteine peptide fold change” value is reported as -0.294. In the case of “SUCLG1_P53597_172_LIGPNCPGVINPGECK (UniProt P53597)”, the “probe-labelled cysteine peptide fold change” value is reported as -0.0627.

Same assay, conditions: 50 µM; THP-1; incubation time: 4 h
“TRIP6_Q15654_362+365+368_AYHPGCFTCVVCHR (UniProt Q15654)” was tested, and the “probe-labelled cysteine peptide fold change” value was 0.0784. In the case of “ST13_P50502_209_LLGHWEEAAHDLALACKLDYDEDASAMLK (UniProt P50502)”, the “probe-labelled cysteine peptide fold change” value is reported as -0.574. “STK11IP_Q8N1F8_918_NCVSATEEEVTPQHR (UniProt Q8N1F8)” was tested, and the “probe-labelled cysteine peptide fold change” value was 0.108. For “TARSL2_A2RTX5_546_FQQDDAHIFCTVEQIEEEIK (UniProt A2RTX5)”, the “probe-labelled cysteine peptide fold change” value was 0.235. For “TANC1_Q9C0D5_800_MDALSCFLIK (UniProt Q9C0D5)”, the “probe-labelled cysteine peptide fold change” value was 0.0229. For “TAF2_Q6P1X5_357_CLAQSLAQQFFGCFISR (UniProt Q6P1X5)”, the “probe-labelled cysteine peptide fold change” value was -0.862. “TES_Q9UGI8_22_MGLGHEQGFGAPCLK (UniProt Q9UGI8)” was tested, and the “probe-labelled cysteine peptide fold change” value was -0.176.

— the supplement of paper PMC12067093, “Discovery and optimisation of a covalent ligand for TRIM25 and its application to targeted protein ubiquitination” (Chemical Science, 2025)
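Also: competitive chemoproteomic profiling in live THP-1 cells with an iodoacetamide desthiobiotin (IA-DTB) probe, comparing probe-labelled peptide intensities in compound-treated cells against DMSO-treated controls.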
